From PubChem BioAssay (Tox21)
Inconclusive results are not listed. Calls of active or inactive are those of the source. Unless noted, the call rests on the fitted dose curve.

Assays:
[1] = Nuclear factor erythroid 2-related factor 2/antioxidant responsive element (Nrf2/ARE) small molecule agonists: qHTS cell viability counter screen in human keratinocytes (AID 1919968; active means well fitted curve in the direction sought with a large enough effect in the repeat runs; an effect the other way counts as inactive or inconclusive; further: nearly all actives have a fitted effect of over 55% in size)
Outline: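 KeratinoSens HaCaT cells, 1,500/well, preincubated 5 h, then exposed to compounds in DMSO for 23 h at 37 C/5% CO2. Viability read as CellTiter-Fluor fluorescence after 1 h, in the same wells as the ARE-luciferase read.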

[2] = Nuclear factor erythroid 2-related factor 2/antioxidant responsive element (Nrf2/ARE) small molecule agonists: luciferase reporter gene qHTS assay in human keratinocytes (AID 1919969); further: nearly all actives have a fitted effect of over 35% in size
[3] = target: Gonadotropin-releasing hormone receptor (Homo sapiens) (UniProt P30968); test: Human gonadotropin-releasing hormone receptor (GnRHR) small molecule agonists, calcium flux assay in GnRHR-HEK293 cells (AID 1920063); further: nearly all actives have a fitted effect of over 35% in size
Outline: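 HEK293 cells stably expressing human GnRHR were dye-loaded for 1 h at 37 C. Compound was added in agonist mode and fluorescence (Ex/Em 480/540) recorded kinetically for 3 min. Fifteen concentrations, triplicates.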

[4] = target: KiSS-1 receptor (Homo sapiens) (UniProt Q969F8); test: Human kisspeptin (KISS1R) small molecule agonists, calcium flux assay in KISS1R-HEK293 cells (AID 1920064; active means well fitted curve in the direction sought with a large enough effect in the repeat runs; an effect the other way counts as inactive or inconclusive)
Outline: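 HEK293 cells stably expressing human KISS1R were loaded with calcium dye for 1 h at 37 C, then given compound; fluorescence (Ex/Em 480/540) was read kinetically for 3 min. Fifteen concentrations, triplicate.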

[5] = G protein-coupled receptor (GPCR) small molecule agonists, calcium flux assay: HEK293 wild type cell line counter screen (AID 1920065)
Outline: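 Wild-type HEK293 cells plated 18 h, loaded with calcium dye 1 h at 37 C, then compounds added in agonist mode (ATP as positive control). Kinetic fluorescence Ex/Em 480/540 recorded 3 min at 1 sec intervals; 15 concentrations, triplicate.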

[6] = p53 small molecule agonists, cell-based qHTS assay with human liver microsomes (AID 1963577);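 further: p53 response element beta-lactamase reporter cells with liver microsomes plus NADPH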
Outline: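 Reporter activation was measured by LiveBLAzer fluorescence intensity in p53RE-bla cells, which had been exposed to compounds for 16 h at 37 C alongside 0.5 mg/mL human liver microsomes and 0.5 mg/mL NADPH (final concentrations).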

[7] = p53 small molecule agonists, cell-based qHTS assay with rat liver microsomes (AID 1963578)
Outline: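 Compound in DMSO added to p53RE-bla cells 5 h post-plating; rat microsomes/NADPH 0.5 mg/mL final; 16 h, 37 C; LiveBLAzer 2 h RT.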

[8] = p53 small molecule agonists, cell-based qHTS assay with human liver microsomes: qHTS cell viability counter screen (AID 1963579); further: nearly all actives have a fitted effect of over 45% in size
Outline: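 HLM-supplemented (0.5 mg/mL final) and NADPH-supplemented (0.5 mg/mL final) p53RE-bla cultures, 4,000 cells per well, were dosed with compounds in DMSO for 16 h at 37 C; luminescent ATP detection (CellTiter-Glo, 30 min, room temperature) quantified surviving cells.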

[9] = p53 small molecule agonists, cell-based qHTS assay with rat liver microsomes: qHTS cell viability counter screen (AID 1963580); further: nearly all actives have a fitted effect of over 45% in size
Outline: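 Intracellular ATP, by CellTiter-Glo luminescence, defines viability. HCT-116 p53RE-bla cells, 4,000 per well, were compound-treated in the presence of rat liver microsomes and NADPH for 16 h at 37 C.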

[10] = p53 small molecule agonists, cell-based qHTS assay: qHTS cell viability counter screen (AID 1963581); further: nearly all actives have a fitted effect of over 45% in size
Outline: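 p53RE-bla HCT-116 cells, compounds added 5 h after plating and incubated 16 h at 37 C. Cytotoxicity measured in the same wells as intracellular ATP by CellTiter-Glo luminescence after 30 min at room temperature.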

[11] = p53 small molecule agonists, cell-based qHTS assay (AID 1963582; active means well fitted activation curve with a large enough effect in the signal ratio in the repeat runs, not every such curve was filed as active; the % refers to the signal ratio)
Outline: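 p53RE-bla reporter cells, compounds added in DMSO after 5 h plating, incubated 16 h at 37 C. Beta-lactamase read via 2 h room-temperature LiveBLAzer B/G FRET substrate, fluorescence intensity.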

[12] = target: 5-hydroxytryptamine receptor 2A (Homo sapiens) (UniProt P28223); test: 5-hydroxytryptamine receptor 2A (HTR2A) small molecule antagonists, cell-based qHTS assay (AID 1963586); further: nearly all actives have a fitted effect of over 45% in size
Outline: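 Antagonist-mode intracellular calcium assay: DOI (4 nM) added after 5 min compound pre-incubation at room temperature to dye-loaded HTR2A-CHO cells. Fluorescence followed for 3 min, sampled every second.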

[13] = target: 5-hydroxytryptamine receptor 2A (Homo sapiens) (UniProt P28223); test: 5-hydroxytryptamine receptor 2A (HTR2A) small molecule agonists, cell-based qHTS assay (AID 1963587); further: nearly all actives have a fitted effect of over 30% in size
Outline: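 Kinetic calcium-flux fluorescence (2 min, 1 sec intervals) after compound addition in agonist mode. HTR2A-CHO cells were cultured 18 h, then dye-loaded 1 h at 37 C.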

[14] = target: Muscarinic acetylcholine receptor M1 (Homo sapiens) (UniProt P11229); test: Cholinergic receptor muscarinic 1 (CHRM1) small molecule antagonists, cell-based qHTS assay (AID 1963588); further: nearly all actives have a fitted effect of over 40% in size
Outline: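 CHRM1-CHO calcium-flux assay, antagonist mode. Cells were seeded 18 h, dye-loaded 1 h at 37 C and given compound for 5 min at RT, then acetylcholine was added at 50nM. FDSS fluorescence was read 3 min; 15 concentrations, three runs.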

[15] = target: Muscarinic acetylcholine receptor M1 (Homo sapiens) (UniProt P11229); test: Cholinergic receptor muscarinic 1 (CHRM1) small molecule agonists, cell-based qHTS assay (AID 1963589); further: nearly all actives have a fitted effect of over 35% in size
Outline: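 CHO cells stably expressing human CHRM1 were loaded with calcium dye for 1 h at 37 C, then compound was added in agonist mode. Intracellular calcium fluorescence was followed kinetically at 1 s intervals. Fifteen concentrations were tested in three independent runs.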

[16] = cAMP Responsive Elements (CRE) small molecule agonists, cell-based qHTS assay (AID 1963590)
Outline: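 CRE-bla HEK 293T cells, 2,000/well in DMEM with 10% dialyzed FBS and 25 mM HEPES, pre-incubated 18 h at 37 C, then exposed to compound 3 h at 37 C. Beta-lactamase reporter read with LiveBLAzer B/G FRET substrate after 2 h at room temperature.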

[17] = cAMP Responsive Elements (CRE) small molecule antagonists, cell-based qHTS assay (AID 1963591; active means well fitted inhibition curve with a large enough effect in the signal ratio in the repeat runs, not every such curve was filed as active; the % refers to the signal ratio)
Outline: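 CRE-bla HEK293T cells plated 18 h, then given compound plus NKH477 at 0.25 uM final for 3 h at 37C. Beta-lactamase reporter read with LiveBLAzer B/G FRET substrate after 2 h at room temperature.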

[18] = target: Beta-2 adrenergic receptor (Homo sapiens) (UniProt P07550); test: Adrenergic beta2 receptor (ADRB2) small molecule antagonists, cell-based qHTS assay (AID 1963592); further: series mostly up to about 92 µM; nearly all actives have a fitted effect of over 50% in size
Outline: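 Cells (CHO, stable ADRB2 overexpression) incubated 18-20hr at 37C; compounds added from DMSO; agonist mix (1nM isoproterenol, 100uM IBMX, 25uM Ro-20-1724) added; 0.5hr RT; d2-cAMP and anti-cAMP-cryptate added; 1hr RT; 665/615 nm read.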

[19] = target: Beta-2 adrenergic receptor (Homo sapiens) (UniProt P07550); test: Adrenergic beta2 receptor (ADRB2) small molecule agonists, cell-based qHTS assay (AID 1963593);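 further: CHO cells stably overexpressing human ADRB2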
Outline: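 CHO cells stably over-expressing ADRB2 were plated overnight at 37C, then dosed with compounds plus a stimulation mix containing 100uM IBMX and 25uM Ro-20-1724 for 0.5hr at room temperature. cAMP was measured by HTRF competition, 1hr.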

[20] = target: D(2) dopamine receptor (Homo sapiens) (UniProt P14416); test: Dopamine D2 receptor (DRD2) small molecule agonists, cell-based qHTS assay (AID 1963594); further: nearly all actives have a fitted effect of over 35% in size; further: potency means the concentration at half of the fitted maximal effect
Outline: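 cAMP accumulation in DRD2-HEK293 cells measured by HTRF after 1 h detection; compounds added 10 min before NKH477 (200nM […]) forskolin-analogue stimulation, 30 min at room temperature, with Ro20-1724 present at 0.1 mM final.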

Measured: Potency

Chain of Beta-2 adrenergic receptor (Homo sapiens) (P07550 whole entry, looked up): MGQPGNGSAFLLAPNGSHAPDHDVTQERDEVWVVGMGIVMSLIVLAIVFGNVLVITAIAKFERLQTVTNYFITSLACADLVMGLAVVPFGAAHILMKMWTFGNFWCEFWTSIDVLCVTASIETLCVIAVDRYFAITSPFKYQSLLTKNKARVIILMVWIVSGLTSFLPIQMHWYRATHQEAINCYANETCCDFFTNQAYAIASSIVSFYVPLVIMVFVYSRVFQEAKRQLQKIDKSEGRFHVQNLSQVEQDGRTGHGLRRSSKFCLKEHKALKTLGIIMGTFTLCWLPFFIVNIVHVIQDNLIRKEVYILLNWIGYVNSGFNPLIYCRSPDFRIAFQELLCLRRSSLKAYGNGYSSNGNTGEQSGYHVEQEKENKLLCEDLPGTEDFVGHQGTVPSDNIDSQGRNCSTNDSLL
Chain of D(2) dopamine receptor (Homo sapiens) (P14416 whole entry, looked up): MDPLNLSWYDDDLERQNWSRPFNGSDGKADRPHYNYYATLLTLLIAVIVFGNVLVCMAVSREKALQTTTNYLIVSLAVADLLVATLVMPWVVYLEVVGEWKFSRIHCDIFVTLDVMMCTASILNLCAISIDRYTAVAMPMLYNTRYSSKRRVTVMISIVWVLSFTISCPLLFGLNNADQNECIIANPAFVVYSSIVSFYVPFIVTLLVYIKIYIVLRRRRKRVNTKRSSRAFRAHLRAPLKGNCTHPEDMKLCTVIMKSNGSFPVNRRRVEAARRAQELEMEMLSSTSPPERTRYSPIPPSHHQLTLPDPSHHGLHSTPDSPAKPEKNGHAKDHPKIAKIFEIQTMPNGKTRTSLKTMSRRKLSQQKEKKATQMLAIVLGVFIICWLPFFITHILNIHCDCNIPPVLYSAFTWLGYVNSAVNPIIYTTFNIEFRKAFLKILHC
Chain of 5-hydroxytryptamine receptor 2A (Homo sapiens) (P28223 whole entry, looked up): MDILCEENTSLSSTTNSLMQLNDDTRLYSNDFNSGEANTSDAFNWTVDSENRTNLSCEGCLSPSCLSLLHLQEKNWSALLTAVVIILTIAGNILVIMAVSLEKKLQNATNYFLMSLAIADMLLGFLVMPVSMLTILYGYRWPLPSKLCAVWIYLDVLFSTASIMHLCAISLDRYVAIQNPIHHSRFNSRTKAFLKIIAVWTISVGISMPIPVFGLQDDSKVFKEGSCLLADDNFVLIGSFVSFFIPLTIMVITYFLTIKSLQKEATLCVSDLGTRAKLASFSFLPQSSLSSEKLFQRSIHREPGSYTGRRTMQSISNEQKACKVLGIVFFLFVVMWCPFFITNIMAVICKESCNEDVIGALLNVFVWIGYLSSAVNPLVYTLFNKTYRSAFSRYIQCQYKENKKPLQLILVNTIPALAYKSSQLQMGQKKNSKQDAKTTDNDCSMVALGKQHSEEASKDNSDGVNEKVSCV
Chain of Gonadotropin-releasing hormone receptor (Homo sapiens) (P30968 whole entry, looked up): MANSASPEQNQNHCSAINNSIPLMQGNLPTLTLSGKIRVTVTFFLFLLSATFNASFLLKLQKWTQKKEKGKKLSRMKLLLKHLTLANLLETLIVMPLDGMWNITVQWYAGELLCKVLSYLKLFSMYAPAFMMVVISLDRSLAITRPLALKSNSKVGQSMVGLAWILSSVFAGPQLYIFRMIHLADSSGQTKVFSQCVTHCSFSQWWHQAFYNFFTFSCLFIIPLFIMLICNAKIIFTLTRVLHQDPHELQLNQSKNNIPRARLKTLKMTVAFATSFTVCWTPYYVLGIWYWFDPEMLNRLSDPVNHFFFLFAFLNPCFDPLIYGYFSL
Chain of Muscarinic acetylcholine receptor M1 (Homo sapiens) (P11229 whole entry, looked up): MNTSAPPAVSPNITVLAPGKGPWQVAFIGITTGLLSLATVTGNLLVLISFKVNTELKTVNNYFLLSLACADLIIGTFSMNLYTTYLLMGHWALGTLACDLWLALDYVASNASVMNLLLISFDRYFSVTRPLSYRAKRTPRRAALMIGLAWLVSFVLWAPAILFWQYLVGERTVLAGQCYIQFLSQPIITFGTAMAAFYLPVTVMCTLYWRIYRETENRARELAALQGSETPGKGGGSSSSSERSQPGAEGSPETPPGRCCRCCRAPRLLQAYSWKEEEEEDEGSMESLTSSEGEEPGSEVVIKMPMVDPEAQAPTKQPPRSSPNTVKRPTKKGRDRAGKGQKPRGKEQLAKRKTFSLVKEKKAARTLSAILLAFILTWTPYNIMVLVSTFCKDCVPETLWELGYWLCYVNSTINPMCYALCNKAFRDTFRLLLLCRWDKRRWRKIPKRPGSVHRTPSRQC
Chain of KiSS-1 receptor (Homo sapiens) (Q969F8 whole entry, looked up): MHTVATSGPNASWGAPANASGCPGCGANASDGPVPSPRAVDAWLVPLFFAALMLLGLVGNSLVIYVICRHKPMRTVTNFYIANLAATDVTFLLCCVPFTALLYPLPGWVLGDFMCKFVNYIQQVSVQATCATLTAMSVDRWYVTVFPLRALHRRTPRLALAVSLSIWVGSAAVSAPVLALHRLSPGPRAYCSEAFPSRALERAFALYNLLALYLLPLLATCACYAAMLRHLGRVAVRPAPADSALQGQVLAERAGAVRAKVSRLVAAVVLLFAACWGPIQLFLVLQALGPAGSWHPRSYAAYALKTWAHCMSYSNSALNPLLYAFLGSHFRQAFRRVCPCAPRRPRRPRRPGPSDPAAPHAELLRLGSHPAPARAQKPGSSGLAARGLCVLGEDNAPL

CCCC(C)C(O)CC (stereo not given)
inactive: all assays above

CC(CCC(=O)O)C(=O)O (stereo not given)
inactive: all assays above

CCOC(=O)c1c(C)n(C)c2ccc(O)cc12
inactive: all assays above

CCCCCCCCCCCCI
active: [20] 54.7 µM
inactive: all other assays above

CC1=C(C=O)C(C)(C)CC=C1
inactive: all assays above

CCC(CC)C(C)CCOC(C)=O (stereo not given)
inactive: all assays above

CC1(C)C(O)C(C)(C)C1O (stereo not given)
inactive: all assays above

CCCCCCCCCC(C)=O
inactive: all assays above

OCCC(F)(F)C(F)(F)C(F)(F)C(F)(F)C(F)(F)C(F)(F)F
inactive: all assays above

Clc1nc(Cl)c(Cl)c(Cl)c1Cl
inactive: all assays above

CC(=O)CC(N)=O
inactive: all assays above

CCN(CC)CC(=O)OCC(=O)[C@@]1(O)CC[C@H]2[C@@H]3CCC4=CC(=O)CC[C@]4(C)[C@H]3[C@@H](O)C[C@@]21C
inactive: all assays above

CC(C)OC(C)C
inactive: all assays above

CCCCCCCOC(C)=O
inactive: all assays above
